Experimental data published in PubChem BioAssay AID1259343 (VanderVen Lab, College of Veterinary Medicine, Cornell …, 2017).
Among all 6,200 compounds or so, about 2,900 (47%) were called active. Cut-off read from the data, not from the text of the source: active = inhibition above about 50%; inactive = the rest. The set was probably picked from earlier hits. Some of the results follow.

Experiment: Mycobacterium tuberculosis growth inhibition, primary screen (AID 1259343)
Conditions: inhibition: at 10 µM, active compounds read high; outcome: 10 uM

Row | Structure (SMILES) | inhibition
1 | CNS(=O)(=O)c1cc(NC(=O)CNC(=O)C2CCCCC2)ccc1C | 8.53% (inactive)
2 | O=C(CCSc1ccc(C(F)(F)F)cn1)Nc1c(Cl)cccc1Cl | 20.9% (inactive)
3 | O=C(COc1ccc(F)cc1)NCCc1ccc(OC(F)F)cc1 | 90.5% (active)
4 | Cn1c(=O)c([N+](=O)[O-])c(N2CCN(Cc3ccc(Cl)cc3Cl)CC2)c2ccccc21 | 40.7% (inactive)
5 | O=C(CCCn1c(=O)oc2ccccc21)Nc1cccc(-c2ccsc2)c1 | 34.8% (inactive)
6 | C=Cc1ccc(Cn2c(C)c(C(=O)Nc3ccc(OC)cc3)sc2=O)cc1 | 2.61% (inactive)
7 | Cc1nc(COc2ccccc2C(=O)Nc2ccc(Cl)cc2C)cs1 | -36.5% (inactive)
8 | Cc1ccsc1/C=C/c1cc(C(F)(F)F)[nH]c(=O)n1 | 36.8% (inactive)
9 | O=C(COc1ccc(F)cc1Br)NCCOc1ccc(Cl)cc1 | 77.7% (active)
10 | O=c1cc(CNc2cccc(F)c2)nc2sc3c(n12)CCCC3 | 30.1% (inactive)
11 | COc1ccc(OCCOc2ccccc2C#N)cc1 | 56.9% (active)
12 | c1ccc(CN2CCN(c3nc(-c4cccnc4)nc4ccccc34)CC2)cc1 | 26.4% (inactive)
13 | Clc1ccc(OCCN2CCc3ccccc3C2)cc1 | 87.5% (active)
14 | O=C(Nc1ccc(-n2cccn2)cc1)C1CCN(Cc2ccccn2)CC1 | 90.4% (active)
15 | Cc1ccc2[nH]cc(-c3cccc(OCC(N)=O)c3)c2c1 | 72.6% (active)
16 | Cc1cccc(C(=O)Nc2cc(C3CC3)nn2-c2nc(C)c(C)c(=O)[nH]2)c1 | 99.3% (active)
17 | O=C(NCCc1ccc(O)cc1)Nc1cccc2c1CCCC2 | 7.1% (inactive)
18 | O=S(=O)(CCCOc1ccc2c(c1)OCO2)N1CCCCC1 | 88.8% (active)
19 | S=C(NCC1COc2ccccc2O1)NC1CC2CCC1C2 (stereo not given) | -18.9% (inactive)
20 | CSC1(CNc2ccc(Br)cn2)CCOCC1 | 57.5% (active)
21 | CSc1nnc(SCc2nc3sc(C(=O)O)c(C)c3c(=O)[nH]2)s1 | 80.8% (active)
22 | c1ccc2c(OCCCCCn3ccnc3)cccc2c1 | 100% (active)
23 | CN1c2ccccc2-c2nc3ccccc3n2C1c1ccco1 (stereo not given) | 24.8% (inactive)
24 | CCc1ccc(NC(=O)COc2ccc(Br)cn2)cc1 | -1.65% (inactive)
25 | CNc1cnc(-c2ccc(O)cc2C)cn1 | 9.26% (inactive)
26 | Nc1ccccc1Cc1ccc(O)cc1 | 30.5% (inactive)
27 | CCOC(=O)c1cnn(Cc2ccc(C)cc2)c1N | 71.9% (active)

Row | Structure (SMILES) | inhibition
28 | COCC(C)C1CCN(C(=O)CC23CC4CC(CC(C4)C2)C3)CC1 (stereo not given) | -13.6% (inactive)
29 | c1ccc(-c2ccc(-c3nccn3CCn3ccnc3)s2)cc1 | -34.9% (inactive)
30 | O=C(N1CCC(Cc2ccc(-c3ccccc3)cc2)CC1)C(F)(F)C(F)F | 39.3% (inactive)
31 | COc1ccc(/C=C/c2nc3cc(C)ccc3s2)cc1O | 23.6% (inactive)
32 | N#CC1=C(N)SC(N)=C(C#N)C1c1ccc(-c2ccccc2)cc1 | 14.3% (inactive)
33 | CCOC(=O)N1CCN(C(=O)CCc2ccc(-c3ccc(OC)cc3)n2-c2ccc(SC)cc2)CC1 | 13.6% (inactive)
34 | COc1ccc([C@H]2Oc3cc(OC)cc(OC)c3C[C@H]2O)cc1 | 70.8% (active)
35 | S=c1[nH]nc(Cc2ccccc2)o1 | -26.6% (inactive)
36 | Fc1ccccc1Cc1noc(CN2CC[C@@H]3CCCC[C@H]3C2)n1 | 74.6% (active)
37 | O=S(=O)(Nc1ccc(OC(F)F)c(Cl)c1)c1ccc(Cl)s1 | 79.2% (active)
38 | CN(C)S(=O)(=O)c1ccc(CNc2cc(F)ccc2Cl)o1 | -3.01% (inactive)
39 | Clc1cccc(Nc2nc3nonc3n3nnnc23)c1 | 54.3% (active)
40 | Nc1nc(CSc2nnc(C3CC3)n2C2CC2)nc(Nc2ccc(F)cc2)n1 | -0.78% (inactive)
41 | Cc1sc(NC(=O)C2CC2)c(C(=O)N2CCc3ccccc32)c1C | -6.91% (inactive)
42 | Fc1ccccc1Cc1noc(CN2CCCN(Cc3ccccc3F)CC2)n1 | 34% (inactive)
43 | CCCCCOc1ccc(Nc2cc(-c3cccc(N)c3)ncn2)cc1 | 5.27% (inactive)
44 | S=C(NN=C1CC2CC=CC12)NC1CCCCC1 (stereo not given) | 1.05% (inactive)
45 | CN1CCCc2cc(NC(=O)NCCC(=O)NC3CCCC3)ccc21 | 0.23% (inactive)
46 | NC(=S)c1cc2ccccc2oc1=O | 101% (active)
47 | CC1CC(=O)NN1C(=O)/C=C/c1cn(-c2ccccc2)nc1-c1ccccc1 (stereo not given) | 38.7% (inactive)
48 | CC(Cc1ccco1)NC(=O)c1cc2c(s1)CCC2 (stereo not given) | 93.1% (active)
49 | Cc1nc(C)c(CN2CCC(C(=O)Nc3ccc(Oc4ccccc4F)cc3)CC2)nc1C | 82.5% (active)
50 | CC(C)(C)n1c(NC(=O)c2ccc(F)cc2Cl)nc2ccccc21 | -8.71% (inactive)
51 | COc1ccc(-c2csc(NC3CCCC3)n2)c(OC)c1 | 16.6% (inactive)
52 | CN(C)CCCOc1ccc(-c2nnc3ccc(-c4cccc(Oc5ccccc5)c4)cn23)cc1 | 66.5% (active)
53 | CCOc1ccc(NC(=O)c2ccc(Cl)o2)cc1 | 17% (inactive)
54 | CCc1nn2c(NCCOC)cc(C)nc2c1-c1ccccc1 | 32.2% (inactive)

Row | Structure (SMILES) | inhibition
55 | Brc1ccccc1-c1nnc(CSc2nnnn2C2CC2)o1 | 28.9% (inactive)
56 | Fc1ccc(-c2nnc(SCc3cc(Cl)c4c(c3)OCCO4)o2)cc1 | 95.4% (active)
57 | Cc1cccc(NC(=O)c2cc(Oc3ccc([N+](=O)[O-])cc3F)n(C)n2)c1 | 35.6% (inactive)
58 | O=S(=O)(Nc1cccc(Br)c1)c1ccc(Br)s1 | 97.3% (active)
59 | OCC#CCSc1nnc(-c2cccc(Br)c2)o1 | -10.9% (inactive)
60 | O=C(Nc1ccc2c(c1)CN(C(=O)CCCc1cccs1)CC2)c1ccccn1 | 54.1% (active)
61 | Cc1ccc(C(=O)OC(C)CN2CCN(C)CC2)cc1 (stereo not given) | -10.1% (inactive)
62 | CCOc1cccc(OCc2nc(-c3ccco3)oc2C)c1 | 75.2% (active)
63 | CCCCCCSC1=C(C#N)C2(CCCCC2)C(C#N)C(=O)N1 (stereo not given) | 4.19% (inactive)
64 | CCNC(=O)c1cc(N2CCC(c3ccc(OC)cc3)C2)ccn1 (stereo not given) | -14.2% (inactive)
65 | Cc1nn2c(NCCCN(C)C)cc(-c3ccccc3)nc2c1-c1ccccc1 | -0.28% (inactive)
66 | Cc1ncsc1CCC(=O)N1CCC(C(=O)Nc2cccc(-c3ccco3)c2)CC1 | 86.6% (active)
67 | O=c1c2ccccc2nnn1Cc1ccc(Cl)cc1 | 103% (active)
68 | CC1CCN(c2nnc(C(=O)Nc3ccccc3)c3ccccc23)CC1 | 24.6% (inactive)
69 | CC1CCN(C(=O)c2ccc(-c3ccc(F)c(F)c3)s2)CC1 | 65.3% (active)
70 | Cc1ccc(CCC2CCN(C(C)C(=O)Nc3ccc(S(N)(=O)=O)cc3)CC2)cc1 (stereo not given) | 3.86% (inactive)
71 | CC(=O)NC1CCN(Cc2nc(-c3cccc(Oc4ccccc4)c3)oc2C)C1 (stereo not given) | 24.9% (inactive)
72 | CCCc1cc(=O)[nH]c(-n2nc(C)cc2NC(=O)CCc2ccc(OC)cc2)n1 | 101% (active)
73 | CC1=CC(=NNc2ncc(Cl)cc2Cl)CC(C)(C)C1 | -13.2% (inactive)
74 | COc1cccc(Oc2ccc(C(F)(F)F)cc2NC(C)=O)c1 | 82.6% (active)
75 | N#Cc1cccc(CN2CCN3C(C(=O)Nc4ccc(-n5cccn5)cc4)=COC3=NC2=O)c1 | 85.8% (active)
76 | CN(Cc1ccsc1)C(=O)Nc1ccc(C(F)(F)F)cc1 | 44.2% (inactive)
77 | O=C(Nc1cc(C(F)(F)F)no1)c1ccc(Cl)cc1F | 97.8% (active)
78 | CC1(C)OC(=O)C(=CNc2ccc3ccccc3c2)C(=O)O1 | 20.6% (inactive)
79 | CC(NC(=O)COC(=O)c1ccccc1O)c1cccs1 (stereo not given) | 88.8% (active)
80 | C(=Cc1nc2c(ccc3ccccc32)s1)c1ccc2c(c1)OCCO2 | 36.3% (inactive)
81 | CC(=NNc1ccnc2cc(Cl)ccc12)c1ccc(C)o1 | 2.38% (inactive)

Row | Structure (SMILES) | inhibition
82 | C=C(Br)Cn1c(C=Cc2ccccc2)nc2ccccc21 | 89.4% (active)
83 | Cc1cccc(-c2cccc(CNC(=O)c3ccc(=O)[nH]n3)c2)c1 | 18.8% (inactive)
84 | CCOc1ccc(OCCCCOc2ccccc2[N+](=O)[O-])cc1 | 83.2% (active)
85 | O=C(NC(=S)Nc1cccc(C(F)(F)F)c1)c1ccc(Br)o1 | -5.04% (inactive)
86 | COc1ccc(NC(=O)c2ccsc2)cc1OC(F)F | 54.8% (active)
87 | Oc1c(C(c2ccc(C(F)(F)F)cc2)N2CCOCC2)ccc2cccnc12 (stereo not given) | 104% (active)
88 | O=C1O/C(=C/Br)CCC1c1cccc2ccccc12 (stereo not given) | 102% (active)
89 | CN1N=C(c2ccc(F)c(F)c2)CSC1=NCc1ccccc1 | 18.9% (inactive)
90 | O=C1CC(c2ccc3c(c2)OCCO3)Oc2ccc(Br)cc21 (stereo not given) | inactive
91 | CC(C)C(=O)Nc1ccc(Sc2nncs2)cc1 | 89.1% (active)
92 | Cc1c(CCCl)c(Cl)n2c(nc3ccccc32)c1C#N | 56.3% (active)
93 | Cc1cc(NC(=O)C2CC2)sc1C(=O)n1ccnc1 | 48.7% (inactive)
94 | CCC(C)[n+]1c(C)cc(C=C2Sc3ccccc3N2CC)cc1C (stereo not given) | 84.5% (active)
95 | CCOc1ccc(C2=NCC(CSc3n[nH]c(N)n3)S2)cc1 (stereo not given) | 19.9% (inactive)
96 | CN(Cc1ccc2nonc2c1)Cc1nc(-c2ccc3c(c2)OCO3)no1 | 13.7% (inactive)
97 | Cc1cccc(N/C=c2\c(C)c(C#N)c3nc4ccccc4n3c2=O)c1 | -34.9% (inactive)
98 | N#CCSc1nnnn1-c1ccc(O)cc1 | -12.8% (inactive)
99 | CCC1CCCCN1C(=O)c1ccc(-c2cccc(Cl)c2)s1 (stereo not given) | 81.8% (active)
100 | CC1=CC(=NN=c2sc3ccccc3n2C)CC(C)(C)C1 | 95% (active)
101 | C=CCN(CC=C)C(=S)NC(=O)c1ccc(C)cc1 | 98.4% (active)
102 | Cc1ccc(CSc2nc(CC(=O)NCc3cccs3)cs2)cc1 | 60.2% (active)
103 | Cc1cc(NCCCn2ccnc2)n2ncc(-c3ccc(Cl)cc3)c2n1 | 95.2% (active)
104 | Cc1csc(NC(=O)c2ccc(COc3cccc4c3OC(C)(C)C4)cc2)n1 | 92.8% (active)
105 | COc1ccccc1-n1cc(-c2ccnc(N(C)Cc3cccc(C)n3)n2)cn1 | 29.4% (inactive)
